{"source": "PubChem BioAssay (NCATS)", "note": "Results filed as inconclusive are left out. Values without a mark were called inactive. Active and inactive are the calls of the source. Calls come from the whole dose curve; as a rule, active = well fitted inhibition curve with a large enough effect; inconclusive = small, poorly fitted or top-dose-only effect; inactive = flat fitted curve, though single readings scatter. Where a SMILES comes first, the peptide text is derived from it. [ ]: non-standard residue; d: D form. PhLac = O=C(O)[CH](O)Cc1ccccc1; NMeV = CN[CH](C(=O)O)C(C)C"}
{"assay": "P-glycoprotein substrates identified in KB-8-5-11 adenocarcinoma cell line, qHTS therapeutic library screen (AID 1346987); note: nearly all actives have a fitted effect of over 65% in size; for activity change, negative = cytotoxicity: % is set by controls: 0 for no effect and ±100 for the full control effect", "settings": "KB-8-5-11 (P-gp overexpressing) viability, CellTiter-Glo, 72 h; series mostly up to 44.5 µM; activity change, negative = cytotoxicity: at the top concentration", "method_in_brief": "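P-gp-mediated resistance screen: KB-8-5-11 cells treated 72 h with compounds in dose-response. CellTiter-Glo viability.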"}
{"molecule": "CC1=CC2(O)/C=C/C(C)(O)CC(O)/C=C/C(=O)OC23C(=O)NC(CC(C)C)C3C1C", "note": "(stereo not drawn)", "activity change, negative = cytotoxicity": "5.24% [at 17.3 µM]"}
{"molecule": "CC(=O)OCC(=O)O[C@@H]1[C@H]2[C@@H](OC(=O)c3ccccc3)[C@@H](C)C[C@]2(O)[C@H](OC(C)=O)C2(C)[C@H]3CC(C)(C)C(=O)[C@@H]3CC1(OC(C)=O)[C@@H]2OC(C)=O", "note": "(stereo partly drawn)", "activity change, negative = cytotoxicity": "-14.7% [at 17.3 µM]"}
{"molecule": "C=C(C)C1CC2(CO)C(=CC1=O)CCC(O)C2C", "note": "(stereo not drawn)", "activity change, negative = cytotoxicity": "7.08%"}
{"molecule": "C[C@@H]1C[C@H](O)/C=C/[C@H](O)[C@@H](O)CC(=O)O1", "activity change, negative = cytotoxicity": "4.95%"}
{"molecule": "CCCC(=O)O[C@]1(C(=O)COC(C)=O)CC[C@H]2[C@@H]3C[C@H](F)C4=CC(=O)C=C[C@]4(C)[C@@]3(F)[C@@H](O)C[C@@]21C", "activity change, negative = cytotoxicity": "-4.62%"}
{"molecule": "O=c1ccn([C@@H]2O[C@H](CO)[C@@H](O)[C@H]2O)c(=O)[nH]1", "outcome": "inactive"}
{"molecule": "O=C(O)c1cc(O)c2c(c1)[O][Bi][O]2", "activity change, negative = cytotoxicity": "-8.89%"}
{"molecule": "C[C@@H]1CC[C@]2(C(=O)O)CC[C@]3(C(=O)O)C(=CCC4[C@@]5(C)CC[C@H](O[C@@H]6O[C@@H](C)[C@H](O[C@@H]7O[C@H](CO)[C@@H](O)[C@H](O)[C@H]7O)[C@@H](O)[C@H]6O)C(C)(C)C5CC[C@]43C)C2[C@H]1C", "note": "(stereo partly drawn)", "outcome": "inactive [at 17.3 µM]"}
{"molecule": "COc1ccc(C2=CC(=O)OC2Cc2ccc(O)cc2)c(O)c1", "note": "(stereo not drawn)", "activity change, negative = cytotoxicity": "0.278%"}
{"molecule": "C=C[C@@]1(C)CC(=O)C2[C@](C)(O1)[C@@H](OC(C)=O)[C@@H](O)[C@H]1C(C)(C)CCC[C@]21C", "note": "(stereo partly drawn)", "activity change, negative = cytotoxicity": "9.24% [at 9.29 µM]"}
{"molecule": "CC1(O)CCC2C(C(=O)O)=COC(OC3OC(CO)C(O)C(O)C3OC(=O)/C=C/c3ccc(O)cc3)C21", "note": "(stereo not drawn)", "activity change, negative = cytotoxicity": "2.76% [at 17.3 µM]"}
{"molecule": "C[C@@H]1O[C@@H](OC[C@H]2O[C@@H](OCC3CCC4CC3C4(C)C)[C@H](O)[C@@H](O)[C@@H]2O)[C@H](O)[C@H](O)[C@H]1O", "note": "(stereo partly drawn)", "outcome": "inactive [at 17.3 µM]"}
{"molecule": "O=CCCCC=O", "activity change, negative = cytotoxicity": "-21.2%"}
{"molecule": "C=C[C@H]1[C@H](O[C@@H]2O[C@H](CO[C@@H]3OC[C@](O)(CO)[C@H]3O)[C@@H](O)[C@H](O)[C@H]2O)OC=C2C(=O)OCC[C@H]21", "outcome": "inactive [at 17.3 µM]"}
{"molecule": "C=C(C)[C@H]1C[C@@H](O)C(=C)CC[C@@H](O)C(=C)[C@@H](O)C1", "activity change, negative = cytotoxicity": "6.62%"}
{"molecule": "C=CC(C)(C)O[C@@H]1O[C@H](CO[C@@H]2OC[C@](O)(CO)[C@H]2O)[C@@H](O)[C@H](O)[C@H]1O", "activity change, negative = cytotoxicity": "1.56%"}
{"molecule": "COC(C(=O)C(O)C(C)O)C1Cc2cc3cc(OC4CC(OC5CC(O)C(O)C(C)O5)C(O)C(C)O4)c(C)c(O)c3c(O)c2C(=O)C1OC1CC(OC2CC(OC3CC(C)(O)C(O)C(C)O3)C(O)C(C)O2)C(O)C(C)O1", "note": "(stereo not drawn)", "activity change, negative = cytotoxicity": "-4.04%"}
{"molecule": "O=c1c2cccnc2n(-c2cccc([N+](=O)[O-])c2)c(=O)n1Cc1ccncc1", "activity change, negative = cytotoxicity": "2.1%"}
{"molecule": "CC(=O)O[C@H](C[C@@H](C)[C@H]1C(=O)[C@H](O)[C@@]2(C)[C@@H]3CCC4C(C)(C)[C@@H](O[C@@H]5OC[C@H](O)[C@H](O)[C@H]5O)CC[C@@]45C[C@@]35CC[C@]12C)[C@@H]1OC1(C)C", "note": "(stereo partly drawn)", "outcome": "inactive [at 17.3 µM]"}
{"molecule": "C/C=C(/C)C(=O)O[C@H]1C=C(C)C[C@H](OC(=O)c2ccc(O)cc2)C2[C@](O)(C(C)C)CC[C@@]21C", "note": "(stereo partly drawn)", "activity change, negative = cytotoxicity": "-11.2% [at 17.3 µM]"}
{"molecule": "O=C(/C=C/c1c(C(=O)O)[nH]c2cc(Cl)cc(Cl)c12)Nc1ccccc1", "activity change, negative = cytotoxicity": "9.14%"}
{"molecule": "COC1=CC(=O)O[C@@H](CCc2ccccc2)[C@@H]1O", "activity change, negative = cytotoxicity": "4.29%"}
{"molecule": "CC(c1c[nH]c2ccccc12)C(O)C(=O)O", "note": "(stereo not drawn)", "activity change, negative = cytotoxicity": "0.377%"}
{"molecule": "CCOC(=O)c1ccnc(CNCC(=O)N(CC)CCN(C)C)c1", "outcome": "inactive"}
{"molecule": "C=C1[C@H]2[C@H](O[C@@H]3O[C@H](COC(=O)/C=C/c4cc(OC)c(O)c(OC)c4)[C@@H](O)[C@H](O)[C@H]3O)OC=C(C(=O)O)[C@H]2C[C@@H]1O", "activity change, negative = cytotoxicity": "0.651% [at 17.3 µM]"}
{"molecule": "CC[C@@H](c1ccc(F)c(F)c1)n1c(C(=O)OC)c(-c2ccno2)[nH]c1=S", "activity change, negative = cytotoxicity": "-13.6%"}
{"molecule": "O=c1ccn(C2OC(CO)C(O)C2O)c(=O)[nH]1", "note": "(stereo not drawn)", "activity change, negative = cytotoxicity": "2.64%"}
{"molecule": "CC(C)C1=CC2=CCC3[C@](C)(CCC[C@@]3(C)C(=O)O)C2CC1=O", "note": "(stereo partly drawn)", "outcome": "inactive"}
{"molecule": "COc1c2c(c(C)c3c1C(=O)OC3)OC1(C)CC(O)C3(O)C(C)(C)OC(=O)CCC3(C)C1C2", "note": "(stereo not drawn)", "outcome": "inactive [at 17.3 µM]"}
{"molecule": "C[C@H]1C[C@H]2[C@@H]3CCC4=CC(=O)C=C[C@]4(C)[C@@]3(F)[C@@H](O)C[C@]2(C)[C@@]1(O)C(=O)COP(=O)(O)O", "outcome": "inactive"}
{"molecule": "NC(Cc1c[nH]c2ccccc12)C(=O)NC(CCC(=O)O)C(=O)O", "note": "(stereo not drawn)", "outcome": "inactive"}
{"molecule": "COc1ccc2c(c1O)OC[C@H]1c3ccc(O)cc3O[C@@H]21", "outcome": "inactive"}
{"molecule": "COc1cc2c(cc1O)C1(OC)Cc3ccc4c(c3C1N(C)CC2)OCO4", "note": "(stereo not drawn)", "activity change, negative = cytotoxicity": "4.82%"}
{"molecule": "Cc1onc(-c2ccccc2)c1C(=O)N[C@@H]1C(=O)N2[C@@H]1SC(C)(C)[C@@H]2C(=O)O", "Potency": "inactive"}
{"molecule": "CC(NC(=O)CC(=O)O)c1nc2ccccc2c(=O)[nH]1", "note": "(stereo not drawn)", "outcome": "inactive"}
{"molecule": "C=CC(C)(C)C12CC3C(=O)NC(Cc4cnc[nH]4)C(=O)N3C1Nc1ccccc12", "note": "(stereo not drawn)", "activity change, negative = cytotoxicity": "6.93%"}
{"molecule": "CC1(C)CC2C3=CCC4C5(C)CCC(OC6OC(CO)C(O)C(OC7OC(CO)C(O)C(OC8OC(CO)C(O)C(OC9OC(COC%10OC(CO)C(O)C(O)C%10O)C(O)C(O)C9O)C8O)C7O)C6O)C(C)(C)C5CCC4(C)C3(C)CCC2(C(=O)O)CC1O", "note": "(stereo not drawn)", "activity change, negative = cytotoxicity": "-1.4% [at 9.29 µM]"}
{"molecule": "CC(C)C(C(=O)N1CCCC1C(=O)O)N(C)C(=O)C(O)Cc1ccccc1", "note": "(stereo not drawn) (H-[PhLac]-[NMeV]-Pro-OH; configuration not given here)", "activity change, negative = cytotoxicity": "1.1%"}
